High-throughput results: PubChem BioAssay, National Center for Advancing Translational Sciences (NCATS)
The list is not random: actives were taken first. Their share in the collection is about 4.2%.
VDR inh = Inhibitors of the vitamin D receptor (VDR): qHTS; VDR-SRC2-3 peptide fluorescence polarization, 2 h; 400,000 tested, 0.93% active; AID 504847, 2011; Vitamin D3 receptor (Homo sapiens), P11473; Potency, µM, without a hit: max response, negative = inhibition, actives largely listed as inhibitors
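VDR–SRC2-3 interaction, FP format. Cmpds 23 nl via pintool, brief spin, 2 h ambient incubation.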
PLK1 PBD inh = qHTS for Inhibitors of PLK1-PDB (polo-like kinase 1 - polo-box domain): Primary Screen; Serine/threonine-protein kinase PLK1 (Homo sapiens), P53350; Plk1 PBD binding of FITC phosphopeptide, fluorescence polarization; Potency, µM, without a hit: max response, negative = inhibition, hits mostly inhibitors; 360,000 tested, 2.8% active; AID 720504, 2013; also: series mostly up to about 57 µM; nearly all actives have a fitted effect of over 65% in size
Target sequence (P53350 whole entry, looked up, the tested form may be a part): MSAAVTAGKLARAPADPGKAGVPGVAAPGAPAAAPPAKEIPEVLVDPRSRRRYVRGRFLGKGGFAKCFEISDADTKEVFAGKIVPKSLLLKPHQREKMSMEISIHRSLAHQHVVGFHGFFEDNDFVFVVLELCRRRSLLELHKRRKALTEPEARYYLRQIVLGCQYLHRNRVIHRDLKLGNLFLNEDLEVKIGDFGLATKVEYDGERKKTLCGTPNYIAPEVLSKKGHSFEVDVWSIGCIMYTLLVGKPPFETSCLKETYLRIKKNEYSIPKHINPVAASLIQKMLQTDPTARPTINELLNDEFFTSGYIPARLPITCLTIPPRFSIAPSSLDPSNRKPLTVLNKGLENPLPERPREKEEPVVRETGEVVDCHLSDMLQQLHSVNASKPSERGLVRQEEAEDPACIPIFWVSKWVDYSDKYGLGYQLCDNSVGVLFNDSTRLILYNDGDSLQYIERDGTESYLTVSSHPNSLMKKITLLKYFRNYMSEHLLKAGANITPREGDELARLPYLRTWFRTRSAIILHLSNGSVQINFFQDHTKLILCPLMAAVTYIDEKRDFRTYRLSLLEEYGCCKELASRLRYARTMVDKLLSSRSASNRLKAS
ALOX12 inh = Primary qHTS assay for inhibitors of human arachidonate 12S-lipoxygenase (ALOX12): Round 2; Polyunsaturated fatty acid lipoxygenase ALOX12 (Homo sapiens), P18054; purified 12hLO, xylenol orange hydroperoxide absorbance; Potency, µM (top dose mostly 108 µM), inactives show top-dose activity change, negative = inhibition, usual class: inhibitors; 580,000 tested, 1.1% active
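Purified human 12hLO at 150 nM in 25 mM Hepes, 0.01% Triton X-100, pH 7.0, preincubated 15 min at room temperature with compound. Reaction started with 40 uM arachidonic acid, 30 min at room temperature. Hydroperoxide measured by Fe-xylenol orange, 573/405 nm absorbance ratio.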
Sfp inh = qHTS Assay for Inhibitors of Bacillus subtilis Sfp phosphopantetheinyl transferase (PPTase) | 310,000 tested, 3.5% active | Potency, µM, for the others: largest response in the series, negative = inhibition, most hits filed as inhibitors | 4'-phosphopantetheinyl transferase ffp (Bacillus subtilis), Q9F4F7 | Biochemical Sfp PPTase activity, qHTS | AID 1490, 2009;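 also: the enzyme is Sfp with the accession as filed and its product quenches rhodamine fluorescence; 0% = enzyme reaction without inhibitor and -100% = no enzyme wells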
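Fluorescence-quenching assay: 15 nM Sfp-PPTase preincubated 15 min at room temperature with compound, then 5 uM rhodamine-CoA and 12.5 uM BHQ-2-labelled YbbR peptide added. Fluorescence (ex 525/em 598 nm) read at start and after 30 min; difference gives rate.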
Numbers without * were called inactive; ? = inconclusive; . = not tested or not shown; [ ] = another dose, or the depositor's remark. Calls follow the shape of the dose curve; as a rule, active = well fitted curve in the direction sought with a large enough effect; inconclusive = small, poorly fitted or top-dose-only effect, or another doubt; inactive = no such curve, though single readings can be large; an effect the other way counts as inactive or inconclusive. Unless noted, % is scaled to controls: 0 for no effect and ±100 for the full control effect; potency is read from the fitted curve at half-maximal effect.

SMILES	VDR inh	PLK1 PBD inh	ALOX12 inh	Sfp inh
CCOc1ccc(NC(=O)COc2ccccc2)c([N+](=O)[O-])c1	?	23.8µM*	-0.7%	7.5%
Cc1ccc(CSc2nc3ccccc3c(=O)n2Cc2ccco2)cc1	-10.1%	26.7µM*	0.0%[57.4 µM]	-14.5%
COc1cc(OC)c(C2C(C#N)=C(N)OC3=C2C(=O)CC(C)C3)cc1OC (stereo not given)	-5.1%	-16.3%	-23.3%	9.7%
Cc1ccc(-c2nnc([C@H]3CCN(c4ncccn4)C3)o2)cc1	.	.	13.4%[176 µM]	.
CC(C)Nc1nc(Cl)nc(N(C#N)CN2C(=O)c3ccccc3C2=O)n1	-16.5%	?	?	-10.8%
COc1cccc(N2C(=O)C3CCCN3C2=S)c1 (stereo not given)	-3.4%	13.4µM*	?	-18.9%
CCCCCC(=O)Nc1sc(C)c(C)c1C#N	?	10.6µM*	?	79.4µM*
CC(=O)NC1(C)CN(c2ccc(OC(F)(F)F)cc2)C1	.	.	0.5%[176 µM]	.
CC(=O)C[C@H]1c2ccccc2S(=O)(=O)N1C1CCCCC1	-7.5%	4.9%	-7.6%	.
Fc1ccc(-c2nc3n(c2-c2ccncc2)CCS3)cc1	.	.	?	-4.4%
CN(Cc1ccc(-c2ccc(Cl)cc2)o1)C(=O)CSc1nnc(C2CC2)n1Cc1ccco1	.	.	15.8µM*	.
Cn1c2ccccc2c(=O)c2c(=O)n(Cc3ccco3)c(-c3ccc(F)cc3)nc21	-14.9%	-13.5%	6.7%	?
CO[C@H]1C[C@@H]2CC[C@@H](C)[C@@](O)(O2)C(=O)C(=O)N2CCCC[C@H]2C(=O)O[C@H]([C@H](C)C[C@@H]2CC[C@@H](O)[C@H](OC)C2)CC(=O)[C@H](C)C=C(C)[C@@H](O)[C@@H](OC)C(=O)[C@H](C)C[C@H](C)C=CC=CC=C1C	.	.	.	79.4µM*
Oc1ccc(Br)cc1CNc1nccs1	-4.8%	-10.0%	4.2%	9.5%
Cc1cccc(NC(=S)NNC(=O)COc2ccc(Cl)cc2Cl)c1	-21.4%	-13.1%	?	?
Cc1ccc(C)c(C(C)NC(=O)c2ccc(Br)o2)c1 (stereo not given)	-11.4%	-19.8%	-2.4%	50.1µM*
CN1CCN(CC(=O)Nc2ccc(S(=O)(=O)N(C)C)cc2)CC1	-11.5%	1.4%	?	56.2µM*
Cc1ccc(C2C(C(=O)c3ccco3)=C(O)C(=O)N2c2ncccn2)cc1 (stereo not given)	-6.6%	-10.7%	20.4%	4.2%
N#CC1=C(N)C(C#N)(C#N)C(c2cccnc2)C2CCCC=C12 (stereo not given)	.	.	.	17.8µM*
O=C(CSc1nc2scc(-c3ccco3)c2c(=O)n1-c1ccccc1)N1CCOCC1	-16.3%	-4.2%	0.3%	?
O=C(Nc1cccc(F)c1)c1ccc(-c2ccccc2Cl)o1	-6.2%	0.3%	.	0.5%
CCOC(=O)Cc1csc(SCn2nnc3ccccc3c2=O)n1	0.3%	-10.6%	0.0%	-5.1%
O=C1CCCC2=C1C(c1ccc(O)cc1)c1c(ccc3ccccc13)N2 (stereo not given)	8.0%	0.6%	?	50.1µM*
CCOc1cc(C(c2c(C)[nH]c3ccccc23)c2c(C)[nH]c3ccccc23)ccc1O	.	.	7.94µM*	.
CCS(=O)(=O)N1CCC2(CC1)CN(C1CCC1)CC2COC (stereo not given)	.	.	36.4%	.
O=C(Nc1nc2cc3c(cc2s1)OCCO3)c1ccc(N2C(=O)CCC2=O)cc1	-25.6%	-4.4%	-5.4%	14.1µM*
COC(=O)[C@H](CC(C)C)NC(=O)c1cc2c(cn1)[nH]c1ccccc12	?	3.77µM*	?	44.7µM*
CN(C)[C@@H]1CN(C2CCCC2)CC[C@@H]1CO	.	.	33.8%	.
O=C(/C=C/c1ccccc1Cl)Nc1cccc(S(=O)(=O)NC2=NCCCCC2)c1	-9.4%	-8.2%	-16.4%	5.4%
COc1cccc(C(c2nnnn2Cc2ccco2)N2CCN(Cc3ccccc3)CC2)c1OC (stereo not given)	-13.3%	8.4%	?	-26.2%
